According to PubChem BioAssay:
Values without a mark were called inactive. A call without a number means that no potency is given here. For some of these results: Potency and affinity values are given separately. Active and inactive are the calls of the source. Unless noted, how the calls were made is not given here.

Columns and labels:
[1] = antimalarial activity against Dd2 strain (AID 2302;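 active means growth inhibition above 50% at the single 2 µM test dose, taken to imply half-maximal potency below 2 µM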); conditions: P. falciparum Dd2 in RBCs, LDH growth readout, 72 h; at 2 µM; hits give high values
[2] = human hepatoma cell viability loss – ATP luminescence, cytotoxicity control for P. falciparum antimalarial project, primary screen (AID 2303;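 active means inhibition above 50%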); conditions: HepG2 viability, 24-48 h, at 10 µM, hits give high values
[3] = biological target: L-lactate dehydrogenase (Plasmodium falciparum (isolate CDC / Honduras)) (UniProt Q27743); assay: PfLDH activity inhibition – cell lysate, 3D7 strain, counter-screen for P. falciparum growth inhibition project (AID 2304); conditions: P. falciparum 3D7 crude extract, LDH APAD/NBT absorbance; at 2 µM; hits give high values
[4] = inhibition of 3D7 malaria parasite growth – strain 3D7 (AID 2306); conditions: P. falciparum 3D7 erythrocytic growth, LDH absorbance, 72 h; at 2 µM; hits give high values
[5] = biological target: Calcium-dependent protein kinase 1 (Plasmodium falciparum (isolate 3D7)) (UniProt P62344); assay: PfCDPK1 kinase inhibitors, biochemical, TCAMS library (AID 1159585; cut-off not given, nearly all actives have IC50 up to about 0.98 µM;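 further: inhibitors leave more ATP so luminescence rises with inhibition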); conditions: recombinant PfCDPK1, Kinase-Glo ATP depletion luminescence
[6] = biological target: Plasmodium falciparum protein kinase 6 (PK6, PF3D7_1337100) (UniProt Q8IDW1); assay: PfPK6 kinase inhibitors, biochemical, TCAMS library (AID 1159586); conditions: recombinant PfPK6, Kinase-Glo ATP depletion luminescence
[7] = biological target: Protein kinase 7 (PK7), Plasmodium falciparum 3D7 (PF3D7_0213400) (UniProt Q7YTF7); assay: inhibition of Plasmodium PK7 catalytic activity – biochemical, TCAMS antimalarial set, Kinase-Glo luminescence (AID 1159587); conditions: recombinant PfPK7, Kinase-Glo ATP depletion luminescence
[8] = biological target: Calcium-dependent protein kinase 4 (Plasmodium falciparum (isolate 3D7)) (UniProt Q8IBS5); assay: PfCDPK4 kinase inhibitors, biochemical, TCAMS library (AID 1159588; cut-off not given, nearly all actives have IC50 up to about 0.91 µM); conditions: recombinant PfCDPK4, Kinase-Glo ATP depletion luminescence
Calcium-dependent protein kinase 4 (Plasmodium falciparum (isolate 3D7)), sequence (Q8IBS5 whole entry, looked up): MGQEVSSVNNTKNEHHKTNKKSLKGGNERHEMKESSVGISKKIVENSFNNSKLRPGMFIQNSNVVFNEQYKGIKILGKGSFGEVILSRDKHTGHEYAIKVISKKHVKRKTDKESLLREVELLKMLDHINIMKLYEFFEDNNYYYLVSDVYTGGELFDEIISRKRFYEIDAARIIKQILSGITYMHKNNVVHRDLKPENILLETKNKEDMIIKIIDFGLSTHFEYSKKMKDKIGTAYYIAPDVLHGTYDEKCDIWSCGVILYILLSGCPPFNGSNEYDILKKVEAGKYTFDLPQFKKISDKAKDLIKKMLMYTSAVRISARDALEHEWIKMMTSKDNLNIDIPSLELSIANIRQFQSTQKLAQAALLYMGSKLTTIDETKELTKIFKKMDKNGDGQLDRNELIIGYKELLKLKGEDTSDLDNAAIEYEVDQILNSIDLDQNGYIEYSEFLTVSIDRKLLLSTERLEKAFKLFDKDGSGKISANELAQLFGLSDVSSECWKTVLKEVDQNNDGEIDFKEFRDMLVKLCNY

Plasmodium falciparum protein kinase 6 (PK6, PF3D7_1337100), sequence (Q8IDW1 1-305): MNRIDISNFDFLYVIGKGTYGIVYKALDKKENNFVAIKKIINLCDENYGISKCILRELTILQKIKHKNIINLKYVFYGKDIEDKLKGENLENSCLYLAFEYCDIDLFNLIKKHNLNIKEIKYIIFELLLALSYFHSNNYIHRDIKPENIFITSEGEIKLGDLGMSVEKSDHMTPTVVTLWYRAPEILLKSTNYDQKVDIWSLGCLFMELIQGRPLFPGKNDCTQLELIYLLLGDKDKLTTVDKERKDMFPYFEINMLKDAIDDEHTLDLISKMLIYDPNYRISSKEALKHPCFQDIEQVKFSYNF
Protein kinase 7 (PK7), Plasmodium falciparum 3D7 (PF3D7_0213400), sequence (Q7YTF7 1-343): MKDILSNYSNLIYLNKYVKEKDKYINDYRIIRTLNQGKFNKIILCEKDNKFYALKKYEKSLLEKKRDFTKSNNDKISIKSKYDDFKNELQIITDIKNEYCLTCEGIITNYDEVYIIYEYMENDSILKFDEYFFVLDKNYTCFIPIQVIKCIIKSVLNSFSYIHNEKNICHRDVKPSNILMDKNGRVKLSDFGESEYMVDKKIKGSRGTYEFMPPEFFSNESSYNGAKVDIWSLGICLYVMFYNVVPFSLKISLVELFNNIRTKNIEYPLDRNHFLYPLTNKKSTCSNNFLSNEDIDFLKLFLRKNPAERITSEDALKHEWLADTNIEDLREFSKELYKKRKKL
L-lactate dehydrogenase (Plasmodium falciparum (isolate CDC / Honduras)), sequence (Q27743 whole entry, looked up): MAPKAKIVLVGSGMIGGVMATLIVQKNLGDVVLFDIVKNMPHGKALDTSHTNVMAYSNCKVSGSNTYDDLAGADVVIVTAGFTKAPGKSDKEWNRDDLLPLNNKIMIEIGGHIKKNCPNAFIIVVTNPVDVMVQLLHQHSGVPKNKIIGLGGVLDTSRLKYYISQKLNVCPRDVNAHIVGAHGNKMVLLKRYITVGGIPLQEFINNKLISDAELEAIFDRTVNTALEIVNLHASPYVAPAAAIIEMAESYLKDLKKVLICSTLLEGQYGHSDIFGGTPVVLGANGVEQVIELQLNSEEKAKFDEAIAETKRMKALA
Calcium-dependent protein kinase 1 (Plasmodium falciparum (isolate 3D7)), sequence (P62344 whole entry, looked up): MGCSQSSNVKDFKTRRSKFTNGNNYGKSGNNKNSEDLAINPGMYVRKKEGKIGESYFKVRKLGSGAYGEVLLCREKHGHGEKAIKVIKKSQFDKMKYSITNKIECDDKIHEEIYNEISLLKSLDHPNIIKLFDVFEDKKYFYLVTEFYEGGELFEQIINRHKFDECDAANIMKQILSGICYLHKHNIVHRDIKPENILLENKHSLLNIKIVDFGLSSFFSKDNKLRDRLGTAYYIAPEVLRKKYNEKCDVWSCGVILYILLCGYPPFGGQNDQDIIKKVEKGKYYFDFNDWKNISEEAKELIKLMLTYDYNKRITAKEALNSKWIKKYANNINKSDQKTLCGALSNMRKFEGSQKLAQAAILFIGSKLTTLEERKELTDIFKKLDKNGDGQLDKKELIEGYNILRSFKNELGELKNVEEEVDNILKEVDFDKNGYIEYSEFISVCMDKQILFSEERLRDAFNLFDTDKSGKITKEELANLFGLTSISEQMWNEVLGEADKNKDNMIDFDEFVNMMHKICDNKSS

## CCCC(C)C(=O)N1CCOC(COCc2cccc(C(F)(F)F)c2)(c2ccc(Cl)cc2)C1 (stereo not given)
[1]
  growth inhibition: 91% (active)
[2]
  inhibition: 2%
[3]
  inhibition: 0%
[4]
  growth inhibition: 97% (active)
[5]
  outcome: inactive
[6]
  outcome: inactive
[7]
  outcome: inactive
[8]
  outcome: inactive

## CC(=O)Nc1cc(C(=O)Nc2ccc(C3=NCCN3)cc2)ccc1C(=O)Nc1ccc(C2=NCCN2)cc1
[1]
  growth inhibition: 92% (active)
[2]
  inhibition: 12%
[3]
  inhibition: -3%
[4]
  growth inhibition: 96% (active)
[5]
  outcome: inactive
[6]
  outcome: inactive
[7]
  outcome: inactive
[8]
  outcome: inactive

## CCCCCCN1CCC(CNCc2cccc(Cl)c2)CC1
[1]
  growth inhibition: 13%
[2]
  inhibition: 8%
[3]
  inhibition: 1%
[4]
  growth inhibition: 85% (active)
[5]
  outcome: inactive
[6]
  outcome: inactive
[7]
  outcome: inactive
[8]
  outcome: inactive

## CCc1ccc(S(=O)(=O)Nc2cccc(CCN3CCC(N4CCCCC4)CC3)c2)cc1
[1]
  growth inhibition: 20%
[2]
  inhibition: 21%
[3]
  inhibition: -4%
[4]
  growth inhibition: 101% (active)
[5]
  outcome: inactive
[6]
  outcome: inactive
[7]
  outcome: inactive
[8]
  outcome: inactive

## O=c1cc(NCc2ccccc2NCc2ccc(Cl)c(Cl)c2)[nH]c2ccccc12
[1]
  growth inhibition: 98% (active)
[2]
  inhibition: 10%
[3]
  inhibition: 3%
[4]
  growth inhibition: 93% (active)
[5]
  outcome: inactive
[6]
  outcome: inactive
[7]
  outcome: inactive
[8]
  outcome: inactive

## CC(C)NCc1ccc(OCc2cccc(COc3ccc(CNC(C)C)cc3I)c2)c(I)c1
[1]
  growth inhibition: 92% (active)
[2]
  inhibition: 100% (active)
[3]
  inhibition: 6%
[4]
  growth inhibition: 101% (active)
[5]
  outcome: inactive
[6]
  outcome: inactive
[7]
  outcome: inactive
[8]
  outcome: inactive

## CCCNC(=O)Nc1ccc(N(C)c2ccnc(NC3CC3)n2)cc1
[1]
  growth inhibition: 88% (active)
[2]
  inhibition: 28%
[3]
  inhibition: -2%
[4]
  growth inhibition: 100% (active)
[5]
  outcome: inactive
[6]
  outcome: inactive
[7]
  outcome: inactive
[8]
  outcome: inactive

## Cc1ccc(NC(=O)c2ccc3ncccc3c2)cc1OC1CCN(CCC(C)C)C1 (stereo not given)
[1]
  growth inhibition: 62% (active)
[2]
  inhibition: 5%
[3]
  inhibition: -4%
[4]
  growth inhibition: 98% (active)
[5]
  outcome: inactive
[6]
  outcome: inactive
[7]
  outcome: inactive
[8]
  outcome: inactive

## Clc1ccc(OCCC2CCN(CCCCCCN3CCCCC3)CC2)cc1Cl
[1]
  growth inhibition: 36%
[2]
  inhibition: 86% (active)
[3]
  inhibition: 9%
[4]
  growth inhibition: 97% (active)
[5]
  outcome: inactive
[6]
  outcome: inactive
[7]
  outcome: inactive
[8]
  outcome: inactive

## CCCCCCC1(C)N=C(N)N=C(N)C1c1ccc(Cl)c(Cl)c1 (stereo not given)
[1]
  growth inhibition: 43%
[2]
  inhibition: 18%
[3]
  inhibition: -9%
[4]
  growth inhibition: 94% (active)
[5]
  outcome: inactive
[6]
  outcome: inactive
[7]
  outcome: inactive
[8]
  outcome: inactive

## O=C(Nc1cccc(C(F)(F)F)c1)c1cccc(S(=O)(=O)NC2CCN(CC3CCCCC3)C2)c1 (stereo not given)
[1]
  growth inhibition: 45%
[2]
  inhibition: 37%
[3]
  inhibition: -1%
[4]
  growth inhibition: 101% (active)
[5]
  outcome: inactive
[6]
  outcome: inactive
[7]
  outcome: inactive
[8]
  outcome: inactive

## CCc1ccc(C2CCN(CCCCNC(=O)c3ccc(NC(=O)c4ccc(Cl)cc4)cc3)CC2)c(OC(C)=O)c1
[1]
  growth inhibition: 100% (active)
[2]
  inhibition: 48%
[3]
  inhibition: 0%
[4]
  growth inhibition: 91% (active)
[5]
  outcome: inactive
[6]
  outcome: inactive
[7]
  outcome: inactive
[8]
  outcome: inactive

## CCc1cn2c3c(cc(C(=O)N[C@@H](Cc4ccccc4)[C@H](O)CNC4CCCCC4)cc13)N(C)S(=O)(=O)C2
[1]
  growth inhibition: 99% (active)
[2]
  inhibition: 20%
[3]
  inhibition: 0%
[4]
  growth inhibition: 99% (active)
[5]
  outcome: inactive
[6]
  outcome: inactive
[7]
  outcome: inactive
[8]
  outcome: inactive

## O=c1ccc2ccc(F)c3c2n1CC3CN1CCC(NCc2cccc(-c3ccccc3F)c2)CC1 (stereo not given)
[1]
  growth inhibition: 6%
[2]
  inhibition: 29%
[3]
  inhibition: -1%
[4]
  growth inhibition: 100% (active)
[5]
  outcome: inactive
[6]
  outcome: inactive
[7]
  outcome: inactive
[8]
  outcome: inactive

## Cc1[nH]c(C)c(-c2ccc(OCCOc3ccc(C(F)(F)F)cn3)cc2)c(=O)c1Br
[1]
  growth inhibition: 97% (active)
[2]
  inhibition: 25%
[3]
  inhibition: 3%
[4]
  growth inhibition: 97% (active)
[5]
  outcome: inactive
[6]
  outcome: inactive
[7]
  outcome: inactive
[8]
  outcome: inactive

## CC(C)(C)Cn1cc(-c2ccc(C(=O)NCCc3ccc(S(C)(=O)=O)cc3)cc2)c(N)n1 (tested in a mixture with another compound)
[1]
  growth inhibition: 10%
[2]
  inhibition: 7%
[3]
  inhibition: -1%
[4]
  growth inhibition: 86% (active)
[5]
  outcome: inactive
[6]
  outcome: inactive
[7]
  outcome: inactive
[8]
  outcome: inactive

## O=[N+]([O-])c1ccc(C=NNc2nc3ccccc3[nH]2)cc1
[1]
  growth inhibition: 98% (active)
[2]
  inhibition: 11%
[3]
  inhibition: -6%
[4]
  growth inhibition: 101% (active)
[5]
  outcome: inactive
[6]
  outcome: inactive
[7]
  outcome: inactive
[8]
  outcome: inactive

## O=C(/C=C/c1ccc(Cl)cc1)NCCCCCN1CCCC(C(=O)Nc2ccc(F)c(Cl)c2)C1 (stereo not given)
[1]
  growth inhibition: 6%
[2]
  inhibition: 27%
[3]
  inhibition: 7%
[4]
  growth inhibition: 94% (active)
[5]
  outcome: inactive
[6]
  outcome: inactive
[7]
  outcome: inactive
[8]
  outcome: inactive

## CCOC(=O)C(CO)NC(=O)c1ccc([N+](=O)[O-])o1 (stereo not given)
[1]
  growth inhibition: 2%
[2]
  inhibition: -5%
[3]
  inhibition: 8%
[4]
  growth inhibition: 96% (active)
[5]
  outcome: inactive
[6]
  outcome: inactive
[7]
  outcome: inactive
[8]
  outcome: inactive

## Cc1cc(C2CCN(CCCCNC(=O)c3ccc(NC(=O)c4ccc(Cl)cc4)cc3)CC2)c(C)cc1OCc1ccncc1
[1]
  growth inhibition: 92% (active)
[2]
  inhibition: 33%
[3]
  inhibition: 6%
[4]
  growth inhibition: 100% (active)
[5]
  outcome: inactive
[6]
  outcome: inactive
[7]
  outcome: inactive
[8]
  outcome: inactive
